# Reference: PubChem BioAssay (NCI)
# This is part of a sample that, as a whole, favours compounds with a hit. Of some 79,000 tested, about 15% had one in any assay. Active and inactive are the calls of the source. Cut-off read from the data, not from the text of the source: active = growth inhibition above about 70%; inactive = the rest.
# Assay: NCI Yeast Anticancer Drug Screen. Data for the cln2 rad14 strain (AID 165);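 note: 0% = growth equal to vehicle treated cultures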
# Settings: S. cerevisiae cln2 rad14 strain, at 50.0 µM, stronger effect = higher value
# Outline: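 Test compounds were added to cln2 rad14 yeast cultures; inhibition of growth was then determined by comparison with vehicle treatment.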
row,SMILES,growth inhibition
1,O=c1cnn(C2OC(C(O)CO)C(O)C2O)c(=O)[nH]1 (centres undefined),-27.6% (inactive)
2,COc1cc2c(cc1C1=NC(C)(C)CO1)OCO2,-0.6% (inactive)
3,CC(C)CCCC(C)[C@H]1CC[C@H]2[C@@H]3CC[C@H]4C[C@@H](CCC=C(c5cc(Cl)c(O)c(C(=O)OC(C)C)c5)c5cc(Cl)c(O)c(C(=O)OC(C)C)c5)CC[C@]4(C)[C@H]3CC[C@]12C (some centres undefined),18.7% (inactive)
4,CC(C)(C)NC(NC(C)(C)C)=C(C(Cl)=C(Cl)Cl)[N+](=O)[O-],7.8% (inactive)
5,CNC(=O)NCCCC(NC(C)=O)C(=O)NCc1ccccc1 (centres undefined),6.4% (inactive)
6,O=C(O)/C=C/C(=O)Nc1ccc2c(c1)-c1ccccc1C2=O,5.25% (inactive)
7,CCCCOc1cc2c(cc1C(C)c1ccccc1)OCO2 (centres undefined),2.8% (inactive)
8,O=c1c2ccccc2ncn1C1OC(CO)C(O)C1O (centres undefined),4.95% (inactive)
9,CCOC1CCC(C(=O)CC)C(C#N)(C#N)C1(C#N)C#N (centres undefined),12.8% (inactive)
10,COc1cc(C(=O)O)c(O)c(OC)c1OC,-36.1% (inactive)
11,O=C(CCl)Nc1cc(Cl)c(Cl)cc1Cl,2.75% (inactive)
12,CC(=O)OCC1OC(Cl)C(OC(=O)C(Cl)(Cl)Cl)C(OC(C)=O)C1OC(C)=O (centres undefined),-0.95% (inactive)
13,CC(C)C(C(=O)O)N1C(=O)c2ccccc2C1=O (centres undefined),-31.6% (inactive)
14,O=C(COc1ccc(Cl)c(Cl)c1)Nc1ccc(C(=O)CCl)cc1,-3.35% (inactive)
15,CO[C@@]12CC(=O)/C(=C(O)\C=C\c3ccccc3)C(=O)[C@]1(OC)Cc1ccccc1O2,18.6% (inactive)
16,c1ccc(-c2nnc3nn4c(-c5ccccc5)cnnc4c3c2-c2ccccc2)cc1,1.4% (inactive)
17,NC(=S)N/N=C1\C(=O)N(CCc2ccccc2)C(=O)C1C(=O)NCCc1ccccc1 (centres undefined),14.1% (inactive)
18,C=CCc1cc(OC)c2c(c1)C(OC)CC(c1ccc(OC)c(OC)c1)O2 (centres undefined),12.6% (inactive)
19,Cc1ccc(CSC(=S)NNc2ccccc2)cc1C,-13.6% (inactive)
20,Cc1ccc(S(=O)(=O)N2CCN(S(=O)(=O)c3ccc(C)cc3)CCN(S(=O)(=O)c3ccc(C)cc3)Cc3cc(Br)c(Br)cc3CN(S(=O)(=O)c3ccc(C)cc3)CC2)cc1,17.6% (inactive)
21,CC(=O)Nc1cccc(N=NN(C)C)c1,20.5% (inactive)
22,COc1ccccc1-c1coc2c(ccc3oc(C(C)C)cc32)c1=O,-52% (inactive)
23,C1=C(N2CCOCC2)CCC(N2CCOCC2)=C1,41.9% (inactive)
24,O=C1C2CSCN2C(=O)C2CSCN12 (centres undefined),12.1% (inactive)

# Assay: NCI Yeast Anticancer Drug Screen. Data for the bub3 strain (AID 167)
# Settings: S. cerevisiae bub3 mutant strain, at 50.0 µM, stronger effect = higher value
# Outline: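 Inhibition values come from growth of compound-treated mutant yeast normalised to vehicle-treated controls.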
row,SMILES,growth inhibition
1,COC(=O)/C=C/C(=N/N(C)c1ccccc1)c1ccccc1,11% (inactive)
2,CC(C)(C)OC(=O)NC(CCCCNC(=O)OCc1ccccc1)C(=O)NCCNc1ccc(NCCNC(=O)C(CCCCNC(=O)OCc2ccccc2)NC(=O)OC(C)(C)C)c2c1C(=O)c1ccccc1C2=O (centres undefined),-31.6% (inactive)
3,COc1ccc(N2C=Nn3c(nc4sc5c(c4c3=O)CCCC5)C2)cc1,4.25% (inactive)
4,Cc1sc2nc3n(c(=O)c2c1C)N=CN(c1ccc(F)cc1)C3,-7.5% (inactive)
5,N#CC(N)(C(=O)C(=O)NCCCNC(=O)C(=O)C(N)(C#N)c1ccc(Cl)cc1)c1ccc(Cl)cc1 (centres undefined),-35.1% (inactive)
6,CCOC(=O)C(=O)Nc1ccc2cc(OC)ccc2c1C#N,19.4% (inactive)
7,CC(COc1ccc(Cl)cc1)OS(=O)(=O)CCCl (centres undefined),-1.1% (inactive)
8,N#Cc1c(NC(=S)NC(=O)c2ccccc2)nc2c(c1-c1ccccc1)CCCC2,17.4% (inactive)
9,C=CCCC1CC(OCC)OC(CCC=C)O1 (centres undefined),-6.3% (inactive)
10,CC1(C)CC(C)(OC(=O)c2ccccc2)N=N1 (centres undefined),4.35% (inactive)
11,CCCOC(=O)CCCC1=NC2=CC=CC3=NC(C)=NC(=N1)N23,-38.1% (inactive)
12,c1ccc(N=C2CCCCCC2)cc1,-9.25% (inactive)
13,c1ccc2c(c1)OP1(=NP3(=NP4(=NP5(=N1)Oc1ccccc1-c1ccccc1O5)Oc1ccccc1-c1ccccc1O4)Oc1ccccc1-c1ccccc1O3)Oc1ccccc1-2,-1.1% (inactive)
14,O=C(O)CCC(=O)c1ccc2c3c(cccc13)CC2,21.5% (inactive)
15,CCc1ccc2c(c1)CCC(=O)O2,-13.9% (inactive)
16,CC(=O)OCC1OC(n2c(O)c(/C=C3\C=Nc4ccccc43)sc2=S)C(OC(C)=O)C(OC(C)=O)C1OC(C)=O (centres undefined),-3.5% (inactive)
17,O=c1cnn(C2OC(C(O)CO)C(O)C2O)c(=O)[nH]1 (centres undefined),-11.2% (inactive)
18,COc1cc2c(cc1C1=NC(C)(C)CO1)OCO2,-24.1% (inactive)
19,CC(C)CCCC(C)[C@H]1CC[C@H]2[C@@H]3CC[C@H]4C[C@@H](CCC=C(c5cc(Cl)c(O)c(C(=O)OC(C)C)c5)c5cc(Cl)c(O)c(C(=O)OC(C)C)c5)CC[C@]4(C)[C@H]3CC[C@]12C (some centres undefined),11.5% (inactive)
20,CC(C)(C)NC(NC(C)(C)C)=C(C(Cl)=C(Cl)Cl)[N+](=O)[O-],12.7% (inactive)

row,SMILES,growth inhibition
1,CNC(=O)NCCCC(NC(C)=O)C(=O)NCc1ccccc1 (centres undefined),-12.5% (inactive)
2,O=C(O)/C=C/C(=O)Nc1ccc2c(c1)-c1ccccc1C2=O,5.15% (inactive)
3,CCCCOc1cc2c(cc1C(C)c1ccccc1)OCO2 (centres undefined),15.8% (inactive)
4,O=c1c2ccccc2ncn1C1OC(CO)C(O)C1O (centres undefined),6.95% (inactive)
5,CCOC1CCC(C(=O)CC)C(C#N)(C#N)C1(C#N)C#N (centres undefined),11.8% (inactive)
6,COc1cc(C(=O)O)c(O)c(OC)c1OC,-13% (inactive)
7,O=C(CCl)Nc1cc(Cl)c(Cl)cc1Cl,64.8% (inactive)
8,CC(=O)OCC1OC(Cl)C(OC(=O)C(Cl)(Cl)Cl)C(OC(C)=O)C1OC(C)=O (centres undefined),-2.65% (inactive)
9,CC(C)C(C(=O)O)N1C(=O)c2ccccc2C1=O (centres undefined),-16.1% (inactive)
10,O=C(COc1ccc(Cl)c(Cl)c1)Nc1ccc(C(=O)CCl)cc1,42.5% (inactive)
11,CO[C@@]12CC(=O)/C(=C(O)\C=C\c3ccccc3)C(=O)[C@]1(OC)Cc1ccccc1O2,34.2% (inactive)
12,c1ccc(-c2nnc3nn4c(-c5ccccc5)cnnc4c3c2-c2ccccc2)cc1,-6.05% (inactive)
13,NC(=S)N/N=C1\C(=O)N(CCc2ccccc2)C(=O)C1C(=O)NCCc1ccccc1 (centres undefined),-5.8% (inactive)
14,C=CCc1cc(OC)c2c(c1)C(OC)CC(c1ccc(OC)c(OC)c1)O2 (centres undefined),-12.7% (inactive)
15,Cc1ccc(CSC(=S)NNc2ccccc2)cc1C,-32.6% (inactive)
16,Cc1ccc(S(=O)(=O)N2CCN(S(=O)(=O)c3ccc(C)cc3)CCN(S(=O)(=O)c3ccc(C)cc3)Cc3cc(Br)c(Br)cc3CN(S(=O)(=O)c3ccc(C)cc3)CC2)cc1,-3.1% (inactive)
17,CC(=O)Nc1cccc(N=NN(C)C)c1,34.4% (inactive)
18,COc1ccccc1-c1coc2c(ccc3oc(C(C)C)cc32)c1=O,-0.5% (inactive)
19,C1=C(N2CCOCC2)CCC(N2CCOCC2)=C1,-8.65% (inactive)
20,O=C1C2CSCN2C(=O)C2CSCN12 (centres undefined),8.8% (inactive)
